Shown are actives, neighbours in structure and some others; about 3.5% of the full set was active somewhere.
FBW7 act = FBW7 E3 ligase activators, primary screen, biochemical, AlphaScreen, human; 0.13% of 650,000 active; normalized activity (activation), % at 26.1 µM; AlphaScreen FBW7–phospho-cyclin E peptide binding, activator screen; in the data active = normalized activity above about 1.9%;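 note: purified mutant Fbw7 with reduced substrate affinity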
Target sequence (Q969H0 whole entry, looked up): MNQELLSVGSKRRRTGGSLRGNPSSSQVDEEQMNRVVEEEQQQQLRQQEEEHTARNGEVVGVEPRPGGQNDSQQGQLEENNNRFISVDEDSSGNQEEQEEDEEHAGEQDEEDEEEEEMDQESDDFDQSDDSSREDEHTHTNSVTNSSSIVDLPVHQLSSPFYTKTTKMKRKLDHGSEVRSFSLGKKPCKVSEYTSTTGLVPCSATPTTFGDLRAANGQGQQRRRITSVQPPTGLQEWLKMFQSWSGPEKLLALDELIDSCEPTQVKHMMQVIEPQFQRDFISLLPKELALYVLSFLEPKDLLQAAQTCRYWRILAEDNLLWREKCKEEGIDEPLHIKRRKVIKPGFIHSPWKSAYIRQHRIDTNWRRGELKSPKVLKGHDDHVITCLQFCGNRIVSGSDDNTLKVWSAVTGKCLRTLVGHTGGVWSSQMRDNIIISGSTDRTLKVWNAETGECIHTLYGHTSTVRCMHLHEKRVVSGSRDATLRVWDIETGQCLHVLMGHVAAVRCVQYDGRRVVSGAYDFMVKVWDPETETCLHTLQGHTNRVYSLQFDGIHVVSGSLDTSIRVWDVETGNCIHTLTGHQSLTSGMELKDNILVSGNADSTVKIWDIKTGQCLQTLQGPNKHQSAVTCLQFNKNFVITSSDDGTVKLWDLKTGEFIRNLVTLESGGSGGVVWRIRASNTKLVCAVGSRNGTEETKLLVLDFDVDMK
MITF primary = MITF inhibitors, primary screen, biochemical, AlphaScreen, human; AlphaScreen MITF homodimerization, bead proximity signal; AID 1259374, 2018; inhibition, % at 2.6 µM; 0.91% of 650,000 active; Microphthalmia-associated transcription factor (Homo sapiens), O75030; in the data active = inhibition above about 50%;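 note: 0% = vehicle wells with protein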
TEAD-YAP block = TEAD-YAP interaction inhibition, primary screen, TEAD-YAP interaction inhibitor project, luminescence, HEK-TIYL cells; inhibition, % at 9.12 µM; TEAD-Gal4/YAP UAS-luciferase luminescence; 1.4% of 640,000 active; in the data active = inhibition above about 32%;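 note: 0% = median of test compound wells and 100% = reference inhibitor wells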
GPR151 ag = activators of human GPR151, primary screen, cell-based, PathHunter beta-arrestin, luminescence; PathHunter beta-arrestin GPR151 cells; activation, % at 11.2 µM; 1% of 650,000 active; AID 1508602, 2020; in the data active = activation above about 4.9%;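 note: 0% = median of compound wells and 100% = cells with positive control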
* marks the source's active call; other numbers are inactive results; . = not tested or not shown.

SMILES	FBW7 act	MITF primary	TEAD-YAP block	GPR151 ag
COc1ccc2cc3c(N)nn(C(=O)Cc4c[nH]c5ccccc45)c3nc2c1	-0.1	4.8	74.7*	-0.1
COc1ccc(C(C(=O)Nc2ccc(C(C)C)cc2)N(C)C(=O)CNC(C)=O)cc1 (stereo not given)	0.0	-7.2	5.3	-0.1
CCOC(=O)c1c(NC(=O)CC)sc2c1CC(C)(C)OC2	-0.1	-1.9	-3.8	-0.9
O=C(N/N=C/c1c(O)ccc2ccccc12)c1ccc(=O)[nH]n1	-0.8	67.8*	86.2*	0.2
COc1ccc(C(NC(C)=O)c2ccc3cccnc3c2O)cc1OC (stereo not given)	-0.6	65.8*	83.3*	-0.3
Cc1c(Cl)cccc1NC(=O)COc1ccc(Cl)cc1	-0.1	-12.8	-13.1	1.5
O=C(Nc1ccc(Cl)c(C(F)(F)F)c1)C1CC(=O)N(Cc2ccccc2)C1 (stereo not given)	0.0	-11.5	4.0	0.0
Cc1ccccc1NCC(=O)N/N=C/c1cccc2ccccc12	-0.2	-2.5	5.7	0.1
O=C(NC1CCN(Cc2ccccc2)CC1)c1ccc2nc(N3CCN(Cc4ccc5c(c4)OCO5)CC3)sc2c1	-0.2	6.1	44.3*	1.1
Cc1c(N=CN(C)C)cc([N+](=O)[O-])cc1[N+](=O)[O-]	-0.1	0.3	12.9	-0.5
O=C(Nc1ccc(N2CCOCC2)cc1)c1csc(Nc2ccncn2)n1	-0.1	33.3	-14.8	1.4
CCCCC[C@@H](O)CC[C@H]1[C@H](O)CC(=O)[C@@H]1CCCCCCC(=O)O	.	22.5	.	1.9
O=C(c1cc(COc2cccc3cnccc23)on1)N1CCCC(CCCO)C1 (stereo not given)	0.2	9.6	64.7*	0.2
CC(NC(=O)CSc1ccccn1)C12CC3CC(CC(C3)C1)C2 (stereo not given)	0.5	18.4	0.2	-0.1
Cc1sc2ncnc(NCc3ccccc3)c2c1C	0.0	1.6	24.1	1.3
COc1ccc(-c2cn(-c3ccccc3)c3[n+]2CCS3)cc1	-0.1	8.6	32.3*	0.0
CCCC(=O)Nc1cc(NC(=O)c2cccs2)ccc1C	0.2	19.6	1.6	-0.4
COc1ccc(C2=NOC(C(=O)NCc3ccc(F)cc3)C2)cc1OC (stereo not given)	0.0	8.4	49.6*	0.6
CC(C)n1cnc2c(NC3CC3)nc(-c3ccc(C(N)=O)cc3)nc21	0.8	13.1	39.9*	-1.0
O=C(Nc1ccc2c(c1)oc1ccccc12)c1cc([N+](=O)[O-])ccc1Br	-0.2	1.8	32.9*	0.5
CNC(=O)c1ccccc1Nc1nc(Nc2ccc(N3CCOCC3)c(Cl)c2)ncc1Cl	-0.1	18.4	27.7	2.1
CC12CN(CO)CC(C)(CN(Cc3ccccc3)C1)C2=O	2.6*	6.8	7.6	1.1
CCCCOc1ccc(C(=O)Nc2nc(-c3ccc(OC)cc3OC)cs2)cc1	0.3	-11.7	-0.9	0.6
COc1ccc(NC(=O)CSc2nc(C)nc3sc(C)c(C)c23)cc1	0.0	-16.2	0.1	-0.1
Cc1ccc(-c2nc3cccnc3s2)cc1NC(=O)C(F)(F)F	0.0	1.0	32.0*	-1.2
SMILES	FBW7 act	MITF primary	TEAD-YAP block	GPR151 ag
CCN(c1ccccc1)S(=O)(=O)c1ccc(C(=O)Nc2ccc(C(C)=O)cc2)cc1	2.3*	8.0	7.3	2.8
COc1ccc2c(c1)CC(c1cnc3ccc(-c4cn[nH]c4)cc3n1)CO2 (stereo not given)	0.7	10.5	32.6*	-0.1
CCOC(=O)C(C)Oc1ccc2cc(-c3ccc(OC)c(OC)c3)c(=O)oc2c1 (stereo not given)	2.3*	-11.7	6.5	-8.4
O=C1CCCN1CCn1cnc2c(NCc3nc4ccccc4[nH]3)nc(Nc3ccc(-n4ccnc4)cc3)nc21	-0.1	3.6	39.4*	0.7
COc1ccc(N/N=C(\C#N)C(=N)SCc2ccccc2)cc1	0.0	2.6	33.2*	0.6
COc1ccc2oc(=O)c(-c3csc(Nc4ccccc4C)n3)cc2c1	0.1	-8.1	-21.9	-0.5
COc1ccc(CCNc2nc(Nc3ccc(N4CCOCC4)cc3)ncc2C)cc1	-0.4	19.7	64.0*	3.4
CCOC(=O)c1c(NC(=O)/C=C/C(=O)O)sc(C)c1-c1ccc(Cl)cc1	-0.1	9.7	41.1*	0.1
O=c1[nH]c2ccc(S(=O)(=O)Nc3ccccc3)cc2o1	0.1	-8.9	-39.2	-1.0
CN1CCN(CCC(=O)N/N=C/c2ccc(O)cc2O)CC1	-0.2	-77.5	1.1	0.4
O=C(CSc1ccsc1[N+](=O)[O-])Nc1cc(F)ccc1F	-0.2	48.9	32.1*	1.0
O=C(Nc1ccccc1)N1CCC2(CC1)NCCc1c2[nH]c2ccc(Cl)cc12	-0.3	10.3	46.5*	-0.2
COc1cccc(-c2nnc(-c3ccc(N)cc3)o2)c1	0.0	-3.7	40.6*	-1.1
CC(=O)Nc1ccc(Nc2nc(-c3ccc(C(N)=O)cc3)nc3c2ncn3-c2ccsc2)cc1	0.1	-6.0	39.1*	-1.9
COc1ccc2c(c1)c(=O)oc1c(CN(C)C)c(O)ccc12	0.1	19.0	-25.4	-2.4
c1cncc(CNc2nc(Nc3ccc(N4CCOCC4)cc3)nc3c2ncn3-c2ccsc2)c1	-0.2	2.4	56.5*	1.7
COc1cc(C2C(C#N)=C(N)N(c3ccc(Br)cc3)C3=C2C(=O)CC(C)(C)C3)cc(OC)c1OC (stereo not given)	0.2	3.1	41.1*	1.0
Cc1c(NC(=O)c2c(Cl)cccc2Cl)c(=O)n(-c2ccccc2)n1C	0.0	-2.1	1.9	1.0
COc1ccc2c(c1)CC(C(=O)Nc1ccc(-c3cn[nH]c3C)cc1OCCO)CO2 (stereo not given)	0.9	20.1	55.5*	-0.9
CCCOc1ccc(-c2cc(C(=O)N/N=C(\C)c3ccccc3O)[nH]n2)cc1	0.1	10.0	15.2	-0.4
COc1ccc(C(=O)NNS(=O)(=O)c2ccccc2[N+](=O)[O-])cc1OC	0.0	12.4	1.8	1.2
COC(=O)CC[C@H]1CN(C/C=C/c2ccc(N(C)C)cc2)CC[C@H]1N1CCOCC1	0.1	-3.9	1.7	0.1
Cc1cnc(Nc2ccc(N3CCOCC3)cc2)nc1Nc1ccc(N2CCOCC2)cc1	-0.3	9.0	42.5*	4.8
COc1cc(NC(=O)CC(C)C)c(OC)cc1NC(C)=O	0.1	-8.5	-0.5	0.7
Cc1nc2ccccc2c2oc(C(=O)NCCCN3CCCC(C)C3)cc12 (stereo not given)	-0.2	6.1	2.4	4.8
SMILES	FBW7 act	MITF primary	TEAD-YAP block	GPR151 ag
N=c1sc2c(n1CC(=O)c1ccccc1)CCCC2	0.2	-9.9	91.0*	-11.0
Cc1nc2sc(-c3ccccc3)cc2c2nnc(-c3ccccc3)n12	0.1	1.4	90.8*	-0.1
CCOc1ccccc1C(=O)Oc1coc(CSc2nc(C)cs2)cc1=O	-0.1	-15.3	1.9	1.2
CCCN1C(=O)C(O)(CC(=O)c2ccccc2OC)c2cc(Br)ccc21 (stereo not given)	0.1	6.6	8.4	-0.2
NC(=O)c1ccc(Nc2cc(-c3ccccc3)ccn2)cc1	1.0	11.2	-78.2	-0.3
COc1ccc(-c2nc3cc(C)ccc3o2)cc1	0.0	0.4	69.5*	-7.4
